# Source: PubChem BioAssay
# ClpP mod: qHTS Assay for Activators of ClpP | AID 651965, 2013 | purified B. subtilis ClpP, FRET peptide cleavage, 20 min | actives 1.9% (n = 340,000) | Potency, µM (titrated, usually from 57.5 µM), for inactives: at the top dose activity change, negative = active; active means well fitted falling curve with a large enough effect; inconclusive means small, poorly fitted or top-dose-only effect; inactive means no such curve, though single readings can be large or run the other way; further: the source files actives as falling curves though it sought activators and does not explain the sign; nearly all actives have a fitted effect of over 65% in size
#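 Buffer: 100 mM Tris/HCl pH8, 100 mM KCl, 0.05% low protease BSA, 2.5% glycerol, 0.01% Tween-20. ClpP 10 microg/mL final; 20 min RT; delta FRET normalized to ADEP and DMSO controls.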
# PINK1 modulator: modulators of PINK1 expression; Potency, µM (series often up to 76.6 µM), for inactives: top-dose activation (PINK1 increase), hits mostly activators; PINK1 immunofluorescence, high-content cytometry, 24 h; actives 0.2% (n = 410,000); active means well fitted activation curve with a large enough effect; inconclusive means small, poorly fitted or top-dose-only effect; cell line not stated here; further: % of control where 0% means no effect; nearly all actives have a fitted effect of over 65% in size
#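 Compound titrations (5 concentrations, 24 h) on a stable cell line; DMSO and CCCP controls. Endpoint: fixed-cell PINK1 immunofluorescence with mitochondrial, cell and nuclear markers, scanned by microplate cytometer.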
# RORgamma inh: ROR gamma (mouse) transcription inhibition; actives 5.4% (n = 310,000); Potency, µM (doses to about 53.6 µM), without a hit: at the top dose activity change, negative = inhibition, usual class: inhibitors; P51450; Drosophila S2 Gal4-RORgamma UAS-luciferase reporter, 20 h; further: on the % scale 0 is the no-effect control and ±100 the full control effect; nearly all actives have a fitted effect of over 60% in size
#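 Luminescence from a UAS-regulated Photinus luciferase reporter in stably transfected Drosophila Schneider cells is measured; decreased signal marks ROR gamma inhibition. Fusion expression is induced by 700 uM copper sulfate for 20 hr.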
# Sfp inh: blocks B. subtilis Sfp PPTase activity; actives 3.5% (n = 310,000); Biochemical Sfp PPTase activity, qHTS; Potency, µM, inactives show largest response in the series, negative = inhibition, most hits filed as inhibitors; Q9F4F7; AID 1490;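 further: the enzyme is Sfp with the accession as filed and its product quenches rhodamine fluorescence; 0% = enzyme reaction without inhibitor and -100% = no enzyme wells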
#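 Compounds were incubated with enzyme (final 15 nM) for 15 min at room temperature before substrate addition started the reaction. Fluorescence at 525 nm excitation, 598 nm emission was recorded immediately and after 30 minutes.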
# Epigenetic reg: derepresses silenced GFP reporter in murine cells. murine LDR cells, GFP reporter derepression, 30 h. Potency, µM (series often up to 53.9 µM), for the others: top-dose GFP activation, hits mostly activators. actives 0.2% (n = 280,000). AID 1865; further: % of control where 0% means no effect; nearly all actives have a fitted effect of over 60% in size
#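 Readout is the number of GFP-expressing murine LDR cells, counted by cytometry following washing. Cells were treated with compound for 30 h at 37 C; the stably integrated CMV-GFP locus is normally silent.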
# VP16 counter: inhibits Gal4-VP16 luciferase reporter, ROR gamma counter-screen; AID 2546; Drosophila S2 Gal4-VP16 UAS-luciferase, luminescence, 20 h; Potency, µM (series often up to 53.6 µM), without a hit: top-dose activity, negative = inhibition, most hits filed as inhibitors; actives 3.5% (n = 310,000);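 further: Gal4-VP16 expression switched on by copper sulfate through the metallothionein promoter; on the % scale 0 is the no-effect control and ±100 the full control effect; nearly all actives have a fitted effect of over 50% in size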
# Numbers without * were called inactive; ? = inconclusive; . = no result given; ! = a repeat was not active; [ ] = remark or other dose. Hits are enriched below; roughly 8.1% of the tested compounds scored in any of these assays. Unless noted, the call rests on the fitted dose curve; in most records, active means well fitted curve in the direction sought with a large enough effect; inconclusive means small, poorly fitted or top-dose-only effect, or another doubt; inactive means no such curve, though single readings can be large; an effect the other way counts as inactive or inconclusive. Potency means the concentration at half of the fitted maximal effect.
SMILES,ClpP mod,PINK1 modulator,RORgamma inh,Sfp inh,Epigenetic reg,VP16 counter
Fc1cc(Br)ccc1Nc1c2c(nc3nc(-c4cccs4)nn13)CCCC2,-6%,1%,.,.,0%,.
COC(=O)c1ccccc1S(=O)(=O)NC(=O)c1ccccc1,20µM*,-2%,-22%,6%,0%,3%
CCN(CC)CCNc1ncnc2c1sc1nc(N3CCCC3)c3c(c12)CC(C)(C)OC3,.,-3%,11µM*,-22%,1%,?
Cc1ccc2nc(-c3ccccc3)cc(C(=O)NCCCn3ccnc3)c2c1,16µM*,0%,9%,3%,-2%,0%
CCCCNC(=S)NNC(=O)c1ccncc1,.,3%,?,20%,3%,-3%
N#C/C(=C\c1c(N(Cc2ccccc2)Cc2ccccc2)nc2ccccn2c1=O)C(N)=O,-3%,0%,?,-10%,0%,7.1µM*
Cc1ccc(Nc2c(-c3ccccn3)nc3ccc(Br)cn23)cc1,-1%,-1%,.,.,-1%,.
CSc1ncccc1C(=O)NCCN1Cc2ccccc2OC(c2ccccc2F)C1 (stereo not drawn),.,1%,.,.,.,.
COC(=O)c1ccc(CN2C[C@H](Sc3ccccn3)C[C@H]2C(=O)N(C)C)cc1,.,-1%,.,.,.,.
CCCn1c(=N)c(C#N)cc2c(=O)n3cccc(C)c3nc21,.,.,-28%,23%,1%,-8%
Cc1cc2ccccc2n1CCNC(=O)c1ccccc1,-23%,-1%,4.5µM*,50µM*,-2%,2.5µM*
COc1cccc(CNC(=O)c2c(OC)cc(=O)n3c2CCN(C(=O)c2csc(C)n2)CC3)c1,.,3%,.,.,.,.
CCCc1cc(=O)oc2cc(C)c3c(-c4cccc(OC)c4)coc3c12,-9%,2%,.,.,4%,.
Clc1ccccc1Cc1cn2cc(-c3ccccc3)nc2s1,-2%,3%,.,.,4%,.
S=c1[nH]nc(Cc2cccc3ccccc23)o1,28µM*,-2%,-10%,12%,1%,-5%
O=C(NCCCN1CCN(c2ccccc2)CC1)c1ccc2nc(CCc3ccccc3)oc2c1,1%,7%,.,.,2%,.
N#CC1=C(N)NC(=S)C(C(N)=O)C1c1ccc(Cl)cc1Cl (stereo not drawn),0%,-2%,?,8.9µM*,0%,?
Cc1cc([N+](=O)[O-])nn1CC(=O)NNC(=S)Nc1ccc(Cl)cc1,-1%,10%[38.3 µM],16µM*,27%,-1%,?
CCCCN1CC[C@H]2C=CC[C@@H](C(=O)NCc3cccnc3)[C@H]2C1=O,0%,.,.,.,.,.
O=C(NCc1ccccc1)C(=O)Nc1nc(C23CC4CC(CC(C4)C2)C3)cs1,-6%,?,7.9µM*,11%,0%,7.1µM*
CCN(CC)C(=O)Cn1cc(C(=O)C(=O)NCc2cccs2)c2ccccc21,1%,2%,21%,2%,0%,-4%
O=C(COc1ccccc1C(=O)OCC(=O)Nc1cccc2ccccc12)Nc1ccc(Br)cc1,0%,0%,.,.,.,.
COc1cc2c(cc1OC)C1C(=O)c3c(O)cc4c(c3OC1CO2)C=CC(C)(C)O4 (stereo not drawn),.,.,6.3µM*,-42%,1%,0.89µM*
COc1nsnc1NS(=O)(=O)c1ccc(NC(=S)NC(=O)c2ccncc2)cc1,0%,1%,5%,79µM*,3%,3%
CCCCCCCCCCCCCCC[C@H](O)[C@H](N)CO,1%,-1%,?,71µM*,0%,?
SMILES,ClpP mod,PINK1 modulator,RORgamma inh,Sfp inh,Epigenetic reg,VP16 counter
Cc1ccc(SCC(=O)Nc2cc([N+](=O)[O-])ccc2O)cc1,.,16µM*,?,7%,1%,?
Cc1cc(C(F)(F)F)nn1CC(=O)Nc1cccnc1,0%,2%,13%,-1%,5%,-6%
O=C(CCl)Nc1cccc(Oc2cnccn2)c1,3%,12%,?,13%,.,?
CCCCN(CCCC)/C(N)=N/c1nc(C)cc(C)n1,1%,4%,-42%,16%,-1%,0%
CCN(CC)S(=O)(=O)c1ccc2c(c1)[nH]c(=S)n2CC,.,1%,6.3µM*,56µM*,-1%,-23%
O=C(N/N=C/c1ccc2nccnc2c1)c1ccccc1O,.,.,6.3µM*,7%,8%,?
COc1ccc(OC)c(N=c2ssnc2Cl)c1,-10%,-1%,18µM*,8.9µM*,7%,?
CC(C)(C)c1cc(O)c(C(C)(C)C)cc1O,.,.,-32%,-13%,2%,-18%
COc1ccc(-c2c(N)nnc3c2[nH]c2ccccc23)cc1OC,?,0%,-3%,3%,0%,-11%
CCOc1ccc(-c2cc(-c3nc(-c4cc(OC)c(OC)c(OC)c4)no3)[nH]n2)cc1Cl,-26%,-2%,.,.,3%,.
O=S(=O)(NC(=S)NC1CCCCC1)c1ccc(Br)cc1,.,3%,4.5µM*,-7%,0%,?
COc1cc(OC)c2c(-c3cccc(-c4cccc(C)c4)c3)cc(=O)oc2c1,22µM*,0%,2%,-4%,0%,-6%
Cc1ccc2occ(CC(=O)Nc3c(C(=O)Nc4ccc(Cl)cc4)oc4ccccc34)c2c1,18µM*,1%,.,.,-2%,.
O=C(c1ccco1)N1CCN(C(=O)c2cc(-c3ccncc3)nc3ccc(Br)cc23)CC1,-1%,5%,.,.,.,.
CC(=O)c1cccc(NC(=O)C2CCCN(c3nnc(-n4cccc4)s3)C2)c1 (stereo not drawn),0%,-6%,.,.,-1%,.
O=C(Cn1ccn(-c2ccc(F)cc2)c(=O)c1=O)NCCc1ccccc1,-3%,0%,.,.,1%,.
O=C(NC(=S)Nc1ccc(CN2CCOCC2)cc1)c1cccc([N+](=O)[O-])c1,2%,-1%,?,45µM*,0%,?
CCC(NC(=O)c1ccccc1NC(=O)c1ccccc1)C(=O)OC (stereo not drawn),1%,2%,?,-9%,3%,6.3µM*
Cc1cccc(NC(=O)Cn2nnc(-c3nc(-c4ccncc4)no3)c2N)c1,17%,3%,.,.,2%,.
Cc1ccc(-c2nc(-c3ccccc3)no2)cc1,1%,8%,10µM*,0%,0%,13µM*
Cc1c(C(=O)N(C)C)sc2nc(-c3ccccn3)[nH]c(=O)c12,?,2%,?,89µM*,0%,-13%
CCOC(=O)C1=C(C)N=c2s/c(=C\c3ccc(OC(C)=O)cc3)c(=O)n2C1/C=C/c1ccccc1 (stereo not drawn),1%,?,-8%,-10%,?,-5%
Cc1cccc(Nc2nnc(-c3ccc(C)c(S(=O)(=O)N4CCN(C)CC4)c3)c3ccccc23)c1,-7%,1%,.,.,-1%,.
COc1cc2c(NC3CCN(C(C)C)CC3)nc(N3CCCN(C)CC3)nc2cc1OCCOCCN1CCCC1,4%,0%,.,.,.,.
COC(=O)CSc1nnc(-c2cccc(O)c2)o1,2%,19%,.,.,15%,.
O=C(NCCN1CCCCC1)c1ccc(Cn2c(SCc3ccccc3)nc3cccnc32)cc1,?,0%,.,.,2%,.
